An excerpt weighted towards active compounds, which were near 1.3% of everything screened.
SARS PLpro yeast-1: inhibitors of SARS-CoV papain-like protease in yeast; S. cerevisiae expressing SARS-CoV PLpro, growth rescue; Potency, µM (series often up to 32.9 µM), for the others: at the highest dose activity, positive = growth rescue, most hits filed as activators; hit rate 0.19% among 330,000; calls by dose curve; further: potency means the concentration at half of the fitted maximal effect; 0% is about no effect; nearly all actives have a fitted effect of over 55% in size
AmpC no deterg: blocks E. coli AmpC beta-lactamase in detergent-free assay. P00811. AmpC nitrocefin hydrolysis, absorbance 480 nm, 0.0001% Triton. Potency, µM (titrated, usually from 57.1 µM), for the others: top-dose activity change, negative = inhibition, usual class: inhibitors. hit rate 0.52% among 330,000;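 further: potency means the concentration at half of the fitted maximal effect; plate controls were no compound for no effect and no enzyme for full effect; nearly all actives have a fitted effect of over 20% in size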
Target sequence (P00811 whole entry, looked up): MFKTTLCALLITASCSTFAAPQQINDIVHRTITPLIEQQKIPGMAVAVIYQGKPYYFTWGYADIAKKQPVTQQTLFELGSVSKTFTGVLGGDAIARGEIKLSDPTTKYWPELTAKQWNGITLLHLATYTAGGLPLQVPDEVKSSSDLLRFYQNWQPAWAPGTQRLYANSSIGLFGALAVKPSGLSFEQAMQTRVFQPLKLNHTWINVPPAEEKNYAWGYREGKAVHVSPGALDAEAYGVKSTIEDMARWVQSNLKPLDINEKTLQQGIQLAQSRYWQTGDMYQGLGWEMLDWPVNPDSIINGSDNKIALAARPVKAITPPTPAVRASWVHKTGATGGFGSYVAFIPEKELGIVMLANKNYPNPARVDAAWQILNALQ
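AmpC (5.3 nM in the dispensed reagent) in 20 mM phosphate pH 7.0 with 0.01% (detergent screen) or 0.0001% Triton X-100 was preincubated with compounds for 15 min at room temperature. Nitrocefin was then added from an 800 uM solution, and hydrolysis was followed at 480 nm.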
AMA1-RON2 inh: inhibitors of Plasmodium falciparum AMA1-RON2 interaction; hit rate 0.2% among 360,000; Potency, µM (highest dose often 58.2 µM), without a hit: top-dose activity change, negative = inhibition, most hits filed as inhibitors; AlphaScreen AMA1-biotinylated RON2 peptide binding; AID 720542;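 further: potency means the concentration at half of the fitted maximal effect; 0% = vehicle wells and -100% = peptide control; nearly all actives have a fitted effect of over 45% in size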
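AMA1 (3D7) with his tag at 25 nM final met compounds first, then biotinylated RON2 peptide at 25 nM; detection used donor plus acceptor beads, 10 µg/mL apiece, read by AlphaScreen after 30 min at room temperature.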
VACV Venus inh: inhibitors of vaccinia virus (Venus reporter) | Vaccinia virus Venus reporter expression, fluorescence | hit rate 0.46% among 330,000 | Potency, µM (highest dose often 36.5 µM), for the others: at the highest dose activity change, negative = inhibition, actives largely listed as inhibitors; calls by dose curve; tested in A549 cells; further: potency means the concentration at half of the fitted maximal effect; on the % scale 0 is the no-effect control and ±100 the full control effect; nearly all actives have a fitted effect of over 30% in size
AmpC inh detg: blocks E. coli AmpC beta-lactamase in detergent assay. P00811. AmpC hydrolysis of nitrocefin, absorbance 480 nm, 0.01% Triton. Potency, µM (titrated, usually from 114 µM), for inactives: top-dose activity change, negative = inhibition, actives largely listed as inhibitors. hit rate 0.041% among 370,000. AID 485294;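 further: potency means the concentration at half of the fitted maximal effect; 0% = no-compound wells and -100% = no-enzyme wells; nearly all actives have a fitted effect of over 25% in size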
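AmpC (5.3 nM in the dispensed reagent) in 20 mM phosphate pH 7.0 with 0.01% (detergent screen) or 0.0001% Triton X-100 was preincubated with compounds for 15 min at room temperature. Nitrocefin was then added from an 800 uM solution, and hydrolysis was followed at 480 nm.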
Vaccinia mCherry: inhibitors of vaccinia virus infection (mCherry reporter signal). hit rate 0.63% among 310,000. Potency, µM (highest dose often 36.5 µM), for the others: at the top dose activity change, negative = inhibition, usual class: inhibitors. Vaccinia virus mCherry reporter infection, fluorescence. AID 720579; calls by dose curve; tested in A549 cells; further: potency means the concentration at half of the fitted maximal effect; on the % scale 0 is the no-effect control and ±100 the full control effect; nearly all actives have a fitted effect of over 35% in size
SARS PLpro yeast-2: Validates SARS-CoV PLpro inhibitor hits in yeast; shares compounds with SARS PLpro yeast-1; yeast expressing SARS-CoV PLpro, growth phenotype rescue; calls only; hit rate 19% among 1,000; AID 652038; call rule not given here
* = called active by the depositor; i = inactive; ? = inconclusive; . = no result given; + = active, no number; [ ] = another dose, or the depositor's remark. Unless noted, the call rests on the fitted dose curve; in most records, active means well fitted curve in the direction sought with a large enough effect; inconclusive means small, poorly fitted or top-dose-only effect, or another doubt; inactive means no such curve, though single readings can be large; an effect the other way counts as inactive or inconclusive.

SMILES	SARS PLpro yeast-1	AmpC no deterg	AMA1-RON2 inh	VACV Venus inh	AmpC inh detg	Vaccinia mCherry	SARS PLpro yeast-2
CC1CCc2nn(CC(=O)NCCN3CCCCC3C)cc2C1 (stereo not given)	-2%	28µM*	-7%	-8%	-4%	-7%	.
C1CCc2nc3c(nc2C1)CCCC3	1%	7%	20%	1%	-2%	29%	.
O=C(Cc1ccccc1[N+](=O)[O-])NCc1ccc(Cl)cc1Cl	?	-8%	15%	-16%	0%	-18%	i
NC(=NCCc1ccccc1)NS(=O)(=O)c1ccc(F)cc1	?	-31%	31%	-11%	-7%	-19%	i
Cc1cccc2cc(CN(C(=O)c3ccc(C(F)(F)F)cc3)C3CC3)c(N3CCC(O)CC3)nc12	.	.	.	1%	.	-12%	.
CCC1C(=O)NCCN1Cc1ccc2c(c1)CN(Cc1cccc(OC)c1)CCO2 (stereo not given)	.	.	.	4%	.	-2%	.
Cc1ccc2c(c1)CN(C(=O)CC(c1ccccc1)c1ccco1)CC(C)O2 (stereo not given)	.	.	.	-26%	.	?	.
COc1ccc(CC2NCCC3(O)CCCCC23)cc1 (stereo not given)	6%	4%	1%	.	-10%	.	.
Cc1ncc(C23CC4CC(CC(C4)C2)C3)[nH]1	13µM*	-19%	12%	.	-15%	.	i
COc1ccc(C)cc1NC(=O)c1cc2ccccc2cc1OCC(=O)NCc1ccco1	3.5µM*	-15%	-9%	6%	9%	-4%	+
O=C(OCC(=O)N1CCN(c2ccccc2)CC1)c1cccc(Cl)c1	?	-1%	-23%	.	4%	.	i
CCCCCCCCn1c2c(c(=N)c3ccccc31)CCC2	0%	-10%	2%	?	-6%	?	.
COc1ccc(C2OC(=O)c3ccccc3S2)cc1 (stereo not given)	?	-27%	50%	.	?	.	i
COc1ccccc1-c1ccc(C(=O)N(C)CC2COCCO2)c(N2CCN(c3ccccc3F)CC2)n1 (stereo not given)	.	.	.	-11%	.	-7%	.
CCC1(C2CCN(C(=O)c3cc(F)ccc3F)CC2)NC(=O)N(CCc2scnc2C)C1=O (stereo not given)	.	.	.	21%	.	-5%	.
Nc1cc(Cl)nc(N/N=C/c2c(O)ccc3ccccc23)n1	2.5µM*	-35%	22%	?	-12%	28µM*	i
OCC1OC(n2cnc3c(Cl)ncnc32)C(O)C1O (stereo not given)	.	.	.	13%	.	-24%	.
COC(=O)C1CCN(Cc2ccc3c(c2)CN(C(=O)c2sc(C)nc2C)CCO3)CC1	.	.	.	-7%	.	-14%	.
COc1ccc(CCNC(=O)Cn2nc([N+](=O)[O-])c(Br)c2C)cc1OC	?	-7%	2%	-10%	7%	-8%	i
COc1cc(-c2cnc3ccccc3c2)cc2c1OCCN(S(=O)(=O)C[C@]13CC[C@H](CC1=O)C3(C)C)C2	.	.	.	4%	.	-11%	.
Cc1nn(Cc2ccccc2)c(C)c1/C=N/NC(=O)CNc1cccc(C(F)(F)F)c1	11µM*	62%	6%	?	-13%	-26%	i
CN(Cc1cnc2ccccn12)C(=O)c1cc(NC(=O)c2ccccc2)cc2ncn(C3CCCC3)c12	.	.	.	-15%	.	-13%	.
CCN1CCc2c(sc(NC(=O)Nc3ccc(Cl)c(Cl)c3)c2C(N)=O)C1	?	46%	15%	?	-6%	?	i
COc1cc(=O)n2c(c1C(=O)NCc1ccc3c(c1)OCO3)CCN(C(=O)c1ccccc1F)CC2	.	.	.	4%	.	-9%	.
CCOc1ccc(OCCC(=O)N(CCCOC)c2c(N)n(Cc3ccccc3)c(=O)[nH]c2=O)cc1	?	44%	-10%	-2%	?	-18%	i
SMILES	SARS PLpro yeast-1	AmpC no deterg	AMA1-RON2 inh	VACV Venus inh	AmpC inh detg	Vaccinia mCherry	SARS PLpro yeast-2
CCn1c(=O)c2ccccc2n(Cc2ccc([N+](=O)[O-])cc2)c1=O	4%	-9%	-4%	.	-3%	.	.
Cc1ccccc1NCc1ccc(O)c2ncccc12	?	-18%	-28%	?	1%	?	+
COc1ccc(Cc2nc(-c3ccc(-n4cccc4)cc3)no2)cc1	8%	-20%	-9%	.	-9%	.	.
O=[N+]([O-])c1cccc(-c2ccc(/C=N/NC(=S)Nc3ccccc3)o2)c1	?	?	-6%	-17%	?	.	+
CN(C)CCCN1c2ccccc2CCc2ccc(Cl)cc21	-13%	117%	-13%	-26%	2%	-13%	.
CCCC(=O)Nc1ccc(C(=O)NNC(=O)c2ccco2)cc1	?	-18%	-9%	.	-5%	.	i
CCOC(=O)C1=CCN(S(=O)(=O)c2ccccc2[N+](=O)[O-])C1c1ccc(C)cc1 (stereo not given)	.	.	-18%	-7%	.	17%	.
Clc1nc2sccn2c1/C=N/n1cnc2ccccc21	?	-4%	2%	-10%	6%	-22%	i
CCN(CC)C(=O)[C@H]1C[C@H](CC(=O)NCCCN(C)C)C(=O)N2CCc3c([nH]c4cc(-c5ccco5)ccc34)[C@]12C	?	206%	-24%	-15%	.	?	.
CSc1ncccc1C(=O)NCC1Cc2cc(-c3cnccn3)cc(Cl)c2O1 (stereo not given)	.	.	.	-12%	.	i	.
C=CCc1cccc(/C=N/NC(=O)C(C)Nc2ccc(C)cc2)c1O (stereo not given)	?	-57%	27%	?	-3%	-29%	i
CC(C)CCNC(=S)Nc1ccccc1F	?	-13%	-1%	-19%	1%	-26%	+
Cn1cccc1/C=N/NC(N)=S	10µM*	-13%	74%	?	-4%	-24%	+
C[C@H](CO)N1C[C@H](C)[C@@H](CN(C)C(=O)NC2CCCCC2)Oc2c(NC(=O)Nc3ccccc3)cccc2C1=O	5%	293%	71%	-19%	.	-4%	.
COc1ccc2oc(C(=O)OCC(=O)N(C)CC(=O)Nc3ccc(F)cc3)c(C)c2c1	?	22%	-11%	-8%	1%	-13%	i
Brc1ccc(OCc2nc(-c3ccccn3)n[nH]2)cc1	?	-23%	-35%	-35%	0%	.	+
CCN(Cc1ccncc1)Cc1ccc2c(c1)CN(C(=O)c1ccc(OC)cc1)CCO2	.	.	.	2%	.	-11%	.

From PubChem BioAssay
